# Screens (PubChem)
# The list is not random: actives were taken first. Their share in the collection is about 17%.
# DT40 TDP1 CPT = qHTS for Inhibitors of human tyrosyl-DNA phosphodiesterase 1 (TDP1): qHTS in cells in presence of CPT | chicken DT40 Tdp1-/-;hTDP1 cells + 20 nM CPT, ATP luminescence, 48 h | AID 686979, 2013 | Potency, µM (series often up to 46.2 µM), for inactives: top-dose activity change, negative = growth inhibition, usual class: inhibitors | 420,000 tested, 12% active; further: on the % scale 0 is the no-effect control and ±100 the full control effect; nearly all actives have a fitted effect of over 55% in size
#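 Chicken DT40 Tdp1-/- cells stably complemented with human TDP1 were seeded at 400 cells/well in medium containing 20 nM camptothecin, exposed to pin-transferred compounds, and grown at 37 °C for at least 48 hr. Viability was read as ATP luminescence.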
# ATXN2 expr inh = Primary qHTS for Inhibitors of ATXN expression | 360,000 tested, 0.72% active | HEK-293 ATXN2-luciferase reporter, luminescence, 24 h | Potency, µM (titrated, usually from 57 µM), for the others: top-dose activity change, negative = inhibition, hits mostly inhibitors; further: on the % scale 0 is the no-effect control and ±100 the full control effect; nearly all actives have a fitted effect of over 55% in size
#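 qHTS (up to 57 uM final) was run with 24 h compound exposure of reporter cells at 37 °C. Each well was multiplexed: SteadyGlo luminescence measured ATXN2-luciferase expression after a fluorogenic Gly-Phe-AFC viability readout (25 uM final).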
# S2 tox = Viability Counterscreen for Primary qHTS for Inhibitors of ATXN expression. S2 cells (HEK-293 line with an ATXN2-luciferase reporter) viability, CellTiter-Fluor protease fluorescence, 24 h. Potency, µM (top dose mostly 56.7 µM), usual class: cytotoxic. 400,000 tested, 0.49% active. AID 651635, 2014; further: nearly all actives have a fitted effect of over 40% in size
# TDP1 cell noCPT = qHTS for Inhibitors of human tyrosyl-DNA phosphodiesterase 1 (TDP1): qHTS in cells in absence of CPT | AID 686978, 2013 | Potency, µM (highest dose often 46.2 µM), without a hit: top-dose activity change, negative = growth inhibition, usual class: inhibitors | DT40 Tdp1-/- hTDP1 cells, no CPT, ATP luminescence, 48 h | 420,000 tested, 15% active; further: on the % scale 0 is the no-effect control and ±100 the full control effect; nearly all actives have a fitted effect of over 55% in size
#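 Stably hTDP1-transfected Tdp1-null chicken DT40 cells were treated with library compounds minus camptothecin and grown for at least 48 hr at 37 °C, after which cellular ATP was quantified by luminescence.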
# TGFb SMAD3 inh = qHTS for Inhibitors of TGF-b. HepG2 CAGA-GFP TGF-b/SMAD3 reporter, GFP fluorescence, 18 h; TGF-beta stimulated, 500 pg/mL final. Potency, µM (doses to about 46.1 µM), for the others: at the highest dose activity, negative = inhibition, hits mostly inhibitors. 410,000 tested, 1.2% active. AID 588855, 2011; further: on the % scale 0 is the no-effect control and ±100 the full control effect; nearly all actives have a fitted effect of over 65% in size
#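 Smad-responsive CAGA-GFP expression was quantified in HEPG2 cells exposed to compounds and 500 pg/mL final TGF-beta for 18 h at 37 degrees C; unstimulated wells defined full inhibition.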
# HepG2 viability = qHTS for Inhibitors of TGF-b: Cytotox Counterscreen; HepG2 CAGA-GFP viability, ATP luminescence, 18 h; Potency, µM (top dose mostly 46.1 µM), without a hit: top-dose activity change, negative = cytotoxicity, most hits filed as cytotoxic; 410,000 tested, 0.76% active; AID 588856, 2011
#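 HepG2 CAGA-GFP cells (1000/well, DMEM with 1% FBS) received compound, then TGF-beta at 500 pg/mL final, and were incubated 18 hours at 37 degrees C. Viability was read by CellTiter-Glo luminescence. Media-only wells were set as complete cell-killing and DMSO as no toxicity.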
# An asterisk follows results filed as active; i = inactive; u = inconclusive; x = no result given; [ ] = another dose, or the depositor's remark. The call rests on the fitted dose curve; in most records, active means well fitted curve in the direction sought with a large enough effect; inconclusive means small, poorly fitted or top-dose-only effect, or another doubt; inactive means no such curve, though single readings can be large; an effect the other way counts as inactive or inconclusive. Potency means the concentration at half of the fitted maximal effect.
SMILES,DT40 TDP1 CPT,ATXN2 expr inh,S2 tox,TDP1 cell noCPT,TGFb SMAD3 inh,HepG2 viability
COc1ccc(-c2nc3ncccc3o2)cc1NC(=O)c1cccs1,-20%,2%,i,15µM*,4%,0%
CCOC(=O)c1ccc(NC(=O)c2c(NCc3sccc3C)sc3c2CCCCC3)cc1,12µM*,-19%,i,21µM*,97%,23%
CCOc1ccc(CCNC(=O)c2ccc(-n3c(C)cc4c3CCC(C)C4)cc2)cc1OCC (stereo unspecified),15µM*,x,x,15µM*,-15%,-15%
COc1cc(CNc2ncnc3c2ncn3[C@H]2CN(Cc3cccc4ccccc34)C[C@@H](CO)O2)cc(OC)c1OC,18µM*,u,i,23µM*,u,7%
Nc1c(C(=O)CSc2nc3ccccc3o2)c(=O)[nH]c(=O)n1C1CC1,u,89%,i,u,-1%,-30%
Cc1cccc(C(=O)Nc2cccc(C(=O)N/N=C/c3ccc4c(c3)OCO4)c2)c1,u,7%,u,29µM*,-15%,-10%
Cn1c(=O)[nH]c(=O)c2c1nc(SCC(=O)Nc1ccccc1)n2Cc1ccccc1,23µM*,-2%,i,18µM*,-2%,-3%
CC(C)(c1ccccc1)c1ccc(OCCCN2CCNCC2)cc1,5.8µM*,-30%,u,7.3µM*,0%,22µM*
Cc1ccccc1Nc1c(-c2ccco2)nc2c(C)cccn12,23µM*,70%,i,21µM*,1%,-58%
COc1ccc(NC(=O)CN2CCCCC2)cc1S(=O)(=O)N1CCCCC1,15%,-2%,u,6%,-3%,0%
CCCCCOC(=O)c1ccc(Nc2nc(C(=O)OCC)nc3ccccc23)cc1,3.3µM*,-3%,i,1.3µM*,-11%,-19%
Cc1ccc(S(=O)(=O)NCCCNS(=O)(=O)c2ccccc2)cc1,-7%,x,i,-16%,-5%,-6%
O=C(Nc1ccccc1)c1cc(C2COCCN2C(=O)C2CC2)on1 (stereo unspecified),-15%,17%,i,-1%,6%,-4%
O=C(c1cccc([N+](=O)[O-])c1)N1CCN(c2cccc(Cl)c2)CC1,18µM*,-17%,i,18µM*,-25%,2%
C=CCn1c(SCCN)nnc1-c1cccc(S(=O)(=O)N2CCOCC2)c1,-28%,-14%,i,u,u,4%
Cc1ccc(S(=O)(=O)N/N=C/c2ccccc2F)cc1[N+](=O)[O-],-7%,-51%,u,-1%,15%,27%
CCNC(=O)c1cc2c(c(-c3cccc(-c4cccc(C(=O)N(C)C)c4)c3)n1)[C@H](CCO)N(S(=O)C(C)(C)C)C2 (stereo partly specified),-5%,12%,i,u,-26%,-18%
CCN(Cc1ccccc1)C(=O)c1cccc(S(=O)(=O)N2CCN(c3ccc(F)cc3)CC2)c1,18µM*,-13%,i,16µM*,u,-3%
CS(=O)(=O)OCCCNCCCOS(C)(=O)=O,2%,x,i,-21%,x,x
O=C(C=Cc1ccccc1)c1cc(Br)ccc1O,u,-2%,i,u,-5%,-3%
CCC(C)[C@H](NC(=O)N1CC(=O)Nc2ccccc21)C(=O)Nc1nccs1 (stereo partly specified),42%,5%,i,-14%,1%,-3%
O=C(CN1C(=O)NC2(CCCCC2)C1=O)Nc1ccc(F)cc1,4%,4%[11.3 µM],i,7%,2%,-7%
Cc1ccc(C(C)C)c(OCC(O)CN2CCc3ccccc3C2)c1 (stereo unspecified),u,u,u,u,u,-43%
O=C(c1cc2c(s1)CCCC2)N1CCN(S(=O)(=O)c2ccccc2)CC1,-23%,4%,i,u,0%,10µM*
CC(=O)Nc1ccc(C(=O)N2CCCC(c3cc(C(=O)NCc4cccnc4)no3)C2)cc1 (stereo unspecified),-20%,4%,i,-15%,10%,-16%
SMILES,DT40 TDP1 CPT,ATXN2 expr inh,S2 tox,TDP1 cell noCPT,TGFb SMAD3 inh,HepG2 viability
Cc1cccc(NC(c2ccccc2F)c2ccc3ccc(C)nc3c2O)n1 (stereo unspecified),u,-1%,i,23µM*,u,0%
Cc1ccccc1N(C(=O)c1snc(C(N)=O)c1N)C(C(=O)NC1CCCC1)c1ccco1 (stereo unspecified),-28%,-2%,i,u,23%,5%
O=C1NC(=O)C(c2ccccc2)(c2ccc(Cl)cc2Cl)N1 (stereo unspecified),-54%,1%,i,u,-1%,-2%
COc1ccc(NC(=O)c2c(NCc3ccc(OC)c(OC)c3OC)sc3c2CCC3)c(OC)c1,13µM*,-1%,u,15µM*,-4%,-32%
Cc1ncc2c(c1CNS(=O)(=O)N(C)C)CCN(C(=O)c1c(F)cccc1F)C2,6%[9.04 µM],x,i,-10%,x,x
Cc1ccc(-c2csc(N3CCC(C(N)=O)CC3)n2)cc1,x,35%,i,x,-21%,-16%
CCCS(=O)(=O)NC(=O)C1(C)CCN(C(=O)c2nc(C)oc2C)C1 (stereo unspecified),1%,15%,i,-3%,15%,-4%
Cc1c(C(=O)NCC2(c3ccccc3)CCOCC2)cnn1-c1nccc(-c2ccco2)n1,u,x,i,-23%,x,x
CCN(CC)c1nc(-c2cccc(OC)c2O)nc2ccccc12,18µM*,-5%,i,23µM*,u,-32%
NC(=O)CSc1nc2cc3c(cc2c(=O)n1CCCCCC(=O)NCc1ccc2c(c1)OCO2)OCO3,10%,x,x,-23%,12%,1%
O=C1CCC(c2ccc(-n3ccnc3)cc2)=NN1,-24%,-1%,i,-3%,8%,-13%
O=S(=O)(NNc1ncc(C(F)(F)F)cc1Cl)c1ccc(F)cc1F,u,x,x,21µM*,-1%,-30%
